Results from PubChem BioAssay AID618 (Sanford-Burnham Center for Chemical Genomics, 2007).
The whole screen tested about 87,000 compounds, of which about 540 (0.62%) were called active. The sample holds actives, similar compounds and a random draw of the others, so the mix is not that of the screen. How the calls were made is not given here. Results with a measured potency or affinity are listed apart.

Assay: inhibitors of MT1-MMP promoter transcription, cell-based, luciferase reporter, luminescence (AID 618);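 further: actives suppress MT1-MMP promoter-driven transcription so potencies describe inhibitors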
Conditions: MT1-MMP promoter luciferase reporter cells

| Compound | outcome |
| --- | --- |
| CCOC(CNC(=O)c1cccn2c(=O)c3cc(Cl)ccc3nc12)OCC | inactive |
| c1ccc(OCCn2c(-c3ccco3)nc3ccccc32)cc1 | inactive |
| CN(C)S(=O)(=O)N1CCN(C(=O)N2CCOCC2)CC1 | inactive |
| COc1ccc(C2C(=O)N(C3CCCCC3)CC(=O)N2Cc2ccc3c(c2)OCO3)cc1 (stereo unspecified) | inactive |
| O=C(c1cccs1)N(Cc1ccco1)c1nc(-c2ccc(F)cc2)cs1 | inactive |
| Cc1cccc(OCC(=O)Nc2ccc3c(c2)OCO3)c1C | inactive |
| Nn1c(COc2ccccc2)nnc1SCc1cc(=O)[nH]c2ccccc12 | inactive |
| COc1cc2nc(C)sc2cc1SC | inactive |
| CCC(=O)N1CCNC(=O)C1CC(=O)Nc1ccc(C)c(Cl)c1 (stereo unspecified) | inactive |
| CCOC(=O)Nc1sc(C(=O)N(CC)CC)c(C)c1C(=O)OCC | inactive |
| CCC(=O)Nc1cc2nn(-c3ccccc3)nc2cc1Cl | active |
| Cc1cc(NCCCn2ccnc2)n2nc(C)c(-c3ccccc3)c2n1 | inactive |
| Cc1ccc(NC(=O)c2ccccc2)cc1 | inactive |
| COC(=O)Nc1nc2ccc(C(=O)c3ccccc3)cc2[nH]1 | inactive |
| COc1ccc(-n2nnnc2SCC(=O)NCCc2ccc(OC)c(OC)c2)cc1 | inactive |
| C=CCOc1ccc2nc(NC(=O)OC)[nH]c2c1 | active |
| CCc1ccc(-c2nn[nH]n2)cc1 | inactive |
| CCn1nc(C)c(NC(=O)CCCSc2nc(-c3ccco3)cc(C(F)(F)F)n2)c1C | inactive |

| Compound | outcome |
| --- | --- |
| Cc1ccc2nc(NC(=O)c3cccs3)sc2c1 | active |
| CCN1CCN(/C=N/c2nc3c(s2)CCCC3)CC1 | active |
| O=C(c1cc(-c2ccc(Cl)cc2Cl)on1)N1CCOCC1 | active |
| N#CC1=C(N)Oc2cc(O)ccc2C1c1ccccc1 (stereo unspecified) | inactive |
| N#CC1=C(N)Oc2cc(N)ccc2C1c1ccc(F)cc1 (stereo unspecified) | inactive |
| Cc1ccc(C)c(SCC(=O)OCC(=O)Nc2ccc(S(=O)(=O)N3CCOCC3)cc2)c1 | inactive |
| COc1cc(C)c(-c2cc(C(=O)O)c(C)o2)cc1C(C)C | inactive |
| CC(C)COc1ccc(-c2nnc(-c3ccco3)o2)cc1 | inactive |
| CCCC(=O)N1CC(=O)Nc2ccc(F)cc2C1c1ccccc1 (stereo unspecified) | inactive |
| CCOc1ccc(C2C(C(=O)c3cccs3)=C(O)C(=O)N2CCCn2ccnc2)cc1 (stereo unspecified) | inactive |
| Fc1ccc(-c2nnc(-c3ccc(Cl)cc3)o2)cc1 | inactive |
| Cn1cnnc1SCC(=O)Nc1ccccc1 | inactive |
| Fc1ccc(Cn2c(-c3cscn3)nc3ccccc32)c(Cl)c1 | inactive |
| CC(=O)Nc1cccc(Oc2ccc(-c3noc(C)n3)cc2)c1 | inactive |
| COc1ccc(C2=NOC(C(=O)NCc3cccs3)C2)cc1 (stereo unspecified) | inactive |
| O=C(NCCCN1CCCC1=O)c1cc(=O)c2ccccc2o1 | inactive |
| Cn1c(-c2ccc(N)cc2)nc2ccccc21 | inactive |
| O=C(Cn1cnc2ccccc2c1=O)OCC(=O)c1ccc2c(c1)OCCO2 | inactive |
